# Measurements taken from PubChem BioAssay (NCATS).
# Inconclusive results are not listed. Unmarked numbers belong to inactive results. Calls of active or inactive are those of the source. Calls follow the shape of the dose curve; as a rule, active = well fitted inhibition curve with a large enough effect; inconclusive = small, poorly fitted or top-dose-only effect; inactive = flat fitted curve, though single readings scatter.
# Legend:
# [1] = tested on: CRL-7250; experiment: Cytotoxic Profiling of Annotated Libraries Using Quantitative High-Throughput Screening (AID 1296008); settings: Five cell lines viability, CellTiter-Glo ATP luminescence, 48-72 h; max response: active compounds read low; also: potency is read from the fitted curve at half-maximal effect; as to max response: % is scaled to controls: 0 for no effect and ±100 for the full control effect
# Procedure, shortened: (§1)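 Compounds were pin-transferred onto cells and incubated 48 or 72 hr at 37 degree Celsius, 95% humidity. CellTiter-Glo was added, plates sat 10 min at room temperature, then ATP-coupled luminescence was imaged as the viability read-out.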
# [2] = tested on: HEK293; experiment: as above; settings: Five cell lines viability, CellTiter-Glo ATP luminescence, 48-72 h; max response: active compounds read low
# Procedure, shortened: as §1
# [3] = tested on: HaCat; experiment: as above; settings: Five cell lines viability, CellTiter-Glo ATP luminescence, 48-72 h; max response: active compounds read low
# Procedure, shortened: as §1
# [4] = tested on: KB-3-1; experiment: as above; settings: Five cell lines viability, CellTiter-Glo ATP luminescence, 48-72 h; max response: active compounds read low
# Procedure, shortened: as §1
# [5] = tested on: NIH3T3; experiment: as above; settings: Five cell lines viability, CellTiter-Glo ATP luminescence, 48-72 h; max response: active compounds read low
# Procedure, shortened: as §1
# [6] = tested on: HACAT; experiment: qHTS assay to identify novel small-molecules to repurpose for Merkel cell carcinoma treatment (AID 1296009); settings: MCC and control cell lines, CellTiter-Glo viability, 72 h; at 44.8 µM (top of the series) unless noted
# Procedure, shortened: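 Viability readout: ATP luminescence (CellTiter-Glo) after 72 hr drug exposure at 37 degree celsius. Dose-response format was 8 points for NPC and 11 points for MIPE; data normalized to in-plate controls.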
# Also: nearly all actives have a fitted effect of over 60% in size.
SMILES,max response [1],Potency [2],max response [3],max response [4],outcome [5],max response [2],outcome [1],outcome [4],outcome [3],outcome [6]
Cc1cn2cc(CC(=O)N3CCC4(CC3)CN(Cc3ccc(-n5nccn5)cc3Cl)C4)nc2s1,2.68%,16.4 µM (active),2.32%,0.0455%,inactive,,,,,
CN1C(=O)N(c2cc(Cl)cc(Cl)c2)C(=O)[C@@]1(C)Cc1ccc(Br)cc1,-11.1%,,-27.7%,3.14%,inactive,-15.8%,,,,
CCOc1ncc(S(=O)(=O)N2CCN(CC)CC2)cc1-c1nc2c(CC)n(CCOC)nc2c(=O)[nH]1,,,2.49%,,inactive,-6.31%,inactive,inactive,,
C/C(=C\CCC(C)C1CC(O)C2(C)C3CCC4C(C)(C)C(OC5OCC(O)C(O)C5O)CCC45CC35CC(O)C12C)C(=O)O (configuration not stated),3.53%,,3.75%,9.72%,inactive,0.956%,,,,
C=C1C[C@H](O)[C@@H](O)[C@@]2(C)C1[C@@H](O)[C@H]1OC(=O)C3[C@@H](C)[C@@H](O)[C@H](O)C2[C@]31C (some centres not stated),-9.79%,,-3.92%,,inactive,3.52%,,inactive,,
C=C1C[C@@]2(O)O[C@@]3(C[C@H]2C(C)C)[C@@H](C)CC[C@@H]13,,,-13.2%,9.57%,inactive,-11.6%,inactive,,,
C/C=C/C1OC2=C(C(=O)OC2(C)O)C(O)C1O (configuration not stated),-6.2%,,2.04%,-1.78%,inactive,-1.4%,,,,
CC1(C)CC[C@]2(C(=O)O)CC[C@]3(C)C(=CCC4[C@@]5(C)CC[C@H](O[C@@H]6O[C@H](C(=O)O)[C@@H](O)[C@H](O)[C@H]6O)C(C)(C)C5CC[C@]43C)C2C1 (some centres not stated),-10.5%,,-12.1%,4.15%,inactive,-9.32%,,,,
CCC/C=C1\OC(=O)C2=C1CCC(O)C2O (configuration not stated),,,3.9%,0.969%,inactive,1.42%,inactive,,,
CC(C)C(O)(CO)CCO[C@@H]1O[C@H](CO[C@H]2OC[C@](O)(CO)[C@H]2O)[C@@H](O)[C@H](O)[C@H]1O (some centres not stated),2.62%,,-9.77%,4.64%,inactive,-11.4%,,,,
CC1=CC[C@@]2(C)CC[C@@](O)(C(C)C)[C@@H]2[C@@H](O)C1,2.53%,,1.77%,,inactive,0.0265%,,inactive,,
O=C(Cc1ccc(Cl)cc1)Nc1cnccc1C(=O)O,,,-20.9%,1.29%,inactive,4.18%,inactive,,,
Oc1ccc(CC2NCCc3cc(O)c(O)cc32)cc1 (configuration not stated),4.94%,,1.1%,1.59%,inactive,-11.9%,,,,
C=C(C(=O)O)[C@@H]1CC[C@H](C)[C@@H]2CC(=O)C(C)=C2C1,,,-2.91%,3.54%,inactive,3.15%,inactive,,,
CCCCOc1nc(N)c2c(n1)N(Cc1cccc(CN3CCCC3)c1)CC(=O)N2,,,,-3.08%,inactive,-3.01%,inactive,,inactive,inactive
CCC1(O)CC2c3cc(OC)c(OC)cc3CCN2CC1CC(C)C (configuration not stated),-19.7%,,-10.4%,7.48%,inactive,0.903%,,,,
COC(=O)C1=CO[C@@H](O[C@@H]2O[C@H](CO[C@@H]3O[C@H](CO)[C@@H](O)[C@H](O)[C@H]3O)[C@@H](O)[C@H](O)[C@H]2O)[C@@H]2C(CO)=CC[C@H]12,-2.64%,,,,inactive,1.28%,,inactive,inactive,inactive [at 17.4 µM]
Cc1ccc(C)c(NC(=O)CNS(=O)(=O)c2ccc3[nH]c(=O)oc3c2)c1,,,-0.793%,8.68%,inactive,-17.1%,inactive,,,
C[C@H]1[C@@H](O)[C@H](O)C2[C@]3(C)C([C@@H](O)[C@H]4OC(=O)[C@@H]1[C@@]24C)[C@](C)(O)C=C[C@H]3O[C@@H]1O[C@H](CO)[C@@H](O)[C@H](O)[C@H]1O (some centres not stated),0.954%,,-2.23%,8.84%,inactive,-1.06%,,,,
